From PubChem BioAssay
Where “and” joins values, the source holds several entries; their conditions need not be identical. Equal values may be shown once. Results filed as inconclusive are left out. Calls of active or inactive are those of the source.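 The calls were made as follows, unless noted: active = compounds whose cell count with miR-34 switched on is under 0.7 times the count with it off; inactive = the rest.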

Experiments:
[1] = stimulators of nuclear beta-catenin in C2C12, primary screen, imaging, WNT3A-conditioned medium, mouse C2C12, NPC library (AID 1117326; in the data active = nuclear beta-catenin stimulation mostly above about 4.2%, no sharp cut-off; inactive = mostly below about 10%; also: reference of the scale not given here); conditions: stronger effect = higher value
[2] = stimulators of insulin release from INS-1E, primary screen, cell-based, 5 mM glucose, NPC library (AID 1117329;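 active = compound raises insulin release from rat beta cells at 5 mM glucose, no numeric limit stated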; also: reference of the scale not given here); conditions: rat INS-1E insulin secretion, at 10 µM, stronger effect = higher value
[3] = growth inhibition of GSK3B-pretreated HCT116 cells – cell-based, CellTiter-Glo, 0.2 to 20 µM (AID 1117336;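 active = compounds lowering colon cancer cell viability after pretreatment blocking the GSK3B kinase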); conditions: HCT116 viability after GSK3B inhibitor, at 20 µM, stronger effect = higher value
[4] = inhibition of endothelial tube formation, primary screen, imaging, VEGF stimulated, CD31 staining, tube area, NPC library (AID 1117340;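 active = compound that reduces growth-factor-driven endothelial tube area in a mixed cell culture, no cutoff stated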); conditions: VEGF-stimulated ADSC/ECFC co-culture, at 10 µM, stronger effect = higher value
[5] = glucagon-like peptide 1 release enhancers, primary assay, NCI-H716 cell line, NPC library (AID 1117341;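 active = compound raises GLP1 secretion from the human gut endocrine cells, with no numeric limit stated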; also: reference of the scale not given here); conditions: NCI-H716 cells, at 10 µM, stronger effect = higher value
[6] = HCT116 colon cancer cell growth inhibition, primary screen, CellTiter-Glo luminescence, NPC library (AID 1117342;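 active = compounds that lower survival of HCT116 colon cancer cells in the luminescence readout, no numeric limit stated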); conditions: at 20 µM (top of the series)
[7] = CellTiter-Glo luminescent readout of SW480 viability loss, NPC library primary (AID 1117343;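 active = compounds that lower viability of the colon cancer cells in the luminescence readout, with no numeric limit stated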); conditions: CellTiter-Glo luminescence; at 20 µM (top of the series) unless noted
[8] = decreased DLD-1 cellular survival, CellTiter-Glo luminescent readout, NPC compound collection, primary HTS (AID 1117346;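 active = compounds that lower survival of DLD-1 colon cancer cells in the luminescence readout, no cutoff given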); conditions: DLD-1 viability, CellTiter-Glo luminescence; at 20 µM (top of the series)
[9] = tested on: Aerobactin synthetase IucA (Klebsiella pneumoniae); assay: IucA aerobactin synthetase inhibitors, biochemical, Tocris library, absorbance (AID 1345561; call rule not given here;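 also: 100% = enzyme without compound and 0% = no enzyme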); conditions: purified IucA enzyme assay, absorbance (OD) read-out; stronger effect = lower value;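 tested at 8 µM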
[10] = sensitizers of A549 cells to miR-34 induction, primary screen, imaging, A549 dox-inducible miR-34, nuclei and caspase counts (AID 1347080); conditions: A549 miR-34 inducible, Hoechst nuclei count, 48 h
[11] = viability rescue of complex I mutant cybrids, primary screen, cell-based, galactose medium, ATP luminescence (AID 1645843;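 active = z-score of at least 1.8 in each of two replicates, scored against plate mean and spread of sample wells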;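 also: positive z means more ATP and so rescue of galactose-driven cybrid death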); conditions: complex I mutant cybrid cells, 72 h, stronger effect = higher value
[12] = survival rescue of mitochondrial mutant cells in low glucose, primary screen, MELAS cybrids, Rieske KO mouse fibroblasts, CellTiter-Glo (AID 1508586;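 active = mean z-score across replicates of 1.96 or higher in either the MELAS or the Rieske mutant cell line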;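 also: z relative to plate mean and SD of compound and empty wells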)
[13] = growth inhibition of DIPG glioma cells, dose response, cell-based, SU-DIPG-XVII, MIPE5.0, CellTiter-Glo, qHTS (AID 1347060; cut-off not given, nearly all actives have AC50 up to about 26 µM); conditions: SU-DIPG-XVII viability, CellTiter-Glo ATP luminescence
[14] = growth inhibition of DIPG glioma cells, dose response, cell-based, SU-DIPG-XIII, MIPE4.0, CellTiter-Glo, qHTS (AID 1347061; cut-off not given, nearly all actives have AC50 up to about 37 µM;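 also: cells exposed to compound for 48 hours before readout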); conditions: SU-DIPG-XIII viability, CellTiter-Glo ATP luminescence
[15] = SU-DIPG-VI glioma cell viability, MIPE4.0 library, CellTiter-Glo luminescence, qHTS (AID 1347066; cut-off not given, nearly all actives have AC50 up to about 30 µM;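 also: cells exposed to compound for 48 hours before readout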); conditions: CellTiter-Glo ATP luminescence
[16] = SU-DIPG-XXV glioma cell viability, MIPE5.0 library, qHTS (AID 1347068; cut-off not given, nearly all actives have IC50 up to about 30 µM)
[17] = stronger effect = lower value, cell number ratio, induced over uninduced
[18] = measured here: relative caspase fold change +Dox/-Dox
[19] = measured here: total cells with miR-34 induction, stronger effect = lower value
[20] = measured here: total cells without miR-34 induction

OCC(CO)N[C@H]1C[C@](O)(CO)[C@@H](O)[C@H](O)[C@H]1O
5.1%: nuclear beta-catenin stimulation ([1]; stimulation, at 2 µM)
1.87: fold change [10, 18]
10200: cell count [10, 20]
inactive: nuclear beta-catenin stimulation ([1]; at 10 µM) 3.1% | insulin secretion stimulation [2] -1.5% | viability decrease [3] -12.8% | tube area decrease [4] 7.6% | GLP1 secretion stimulation [5] 1.9% | inhibition of viability [6] 5.5% | viability decrease (inhibition) [7] 27.3% | viability decrease (inhibition) [8] 1.55% | remaining activity [9] 123% | fold change [10, 17] 0.876 | z-score [11] 0.245
8920: cell count [10, 19]

Cc1ccc(=O)n(-c2ccccc2)c1
10500 and 9310 and 10100: cell count [10, 20]
inactive: nuclear beta-catenin stimulation ([1]; at 10 µM) 2.8% | insulin secretion stimulation [2] -1.2% | viability decrease [3] -0.3% | tube area decrease [4] 13.3% | GLP1 secretion stimulation [5] -2% | inhibition of viability [6] -4.6% | viability decrease (inhibition) [7] 39.2% | viability decrease (inhibition) [8] 12.8% | remaining activity [9] 120% | fold change [10, 17] 1.05 and 0.91 and 0.937 | z-score ([12]; MELAS cybrid survival, CellTiter-Glo 48 h, stronger effect = higher value) -0.113 | z-score [11] 0.38 and -0.08
0.6%: nuclear beta-catenin stimulation ([1]; stimulation, at 2 µM)
-0.414: z-score ([12]; Rieske KO mouse fibroblast survival, CellTiter-Glo 72 h)
11000 and 8480 and 9430: cell count [10, 19]
1.33 and 1.82 and 0.797: fold change [10, 18]

CC1(C)Oc2ccc(C#N)cc2[C@@H](N2CCCC2=O)[C@@H]1O
0.1%: nuclear beta-catenin stimulation ([1]; stimulation, at 2 µM)
10200: cell count [10, 20]
inactive: nuclear beta-catenin stimulation ([1]; at 10 µM) 0.9% | insulin secretion stimulation [2] 0.4% | viability decrease [3] -2.5% | tube area decrease [4] -8.1% | GLP1 secretion stimulation [5] 3.2% | inhibition of viability [6] 17.9% | viability decrease (inhibition) [7] -2.4% | viability decrease (inhibition) [8] 5.4% | remaining activity [9] 118% | fold change [10, 17] 0.905 | z-score [11] 0.27
9250: cell count [10, 19]
1.17: fold change [10, 18]

COc1ccc(CCN(C)CCCN2CCc3cc(OC)c(OC)cc3CC2=O)cc1OC
1.41: fold change [10, 18]
8880: cell count [10, 20]
inactive: nuclear beta-catenin stimulation ([1]; at 10 µM) 1.2% | insulin secretion stimulation [2] 10.7% | viability decrease [3] -11.1% | tube area decrease [4] -12.6% | GLP1 secretion stimulation [5] 7.6% | inhibition of viability [6] 7.5% | viability decrease (inhibition) [7] -4.7% | viability decrease (inhibition) [8] 12.1% | remaining activity [9] 98.9% | fold change [10, 17] 0.903 | z-score [11] -0.34
0%: nuclear beta-catenin stimulation ([1]; stimulation, at 2 µM)
8020: cell count [10, 19]

CCOC(=O)[C@H](CCc1ccccc1)N[C@H]1CS[C@H](c2cccs2)CN(CC(=O)O)C1=O
-0.9%: nuclear beta-catenin stimulation ([1]; stimulation, at 2 µM)
active: AC50 [14] 14.8 µM
inactive: nuclear beta-catenin stimulation ([1]; at 10 µM) 0.9% | insulin secretion stimulation [2] 2% | viability decrease [3] -8.8% | tube area decrease [4] -13.9% | GLP1 secretion stimulation [5] 4.1% | inhibition of viability [6] -4.6% | viability decrease (inhibition) [7] -29% | viability decrease (inhibition) [8] 2.5% | outcome [13] | outcome [15] | outcome [16]
